Most compounds without a hit are left out; they make up all but 2.4% or so of the library.
Pol kappa inh = inhibitors of human DNA polymerase kappa; purified Pol kappa, fluorescent DNA synthesis assay, 10 min; Potency, µM (series often up to 107 µM), most hits filed as inhibitors; actives 0.53% (n = 400,000); Q9UBT6
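Enzyme at 10 nM met test compounds for 15 min at room temperature. Substrate addition (50 nM final) began the reaction, which was monitored by fluorescence at 0 and 10 min.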
POLI inh = blocks human DNA polymerase iota activity. Pol iota fluorescent replication assay, 10 min. Potency, µM (top dose mostly 115 µM), actives largely listed as inhibitors. actives 1% (n = 390,000). AID 588590
Target sequence (Q9UNA4 whole entry, looked up): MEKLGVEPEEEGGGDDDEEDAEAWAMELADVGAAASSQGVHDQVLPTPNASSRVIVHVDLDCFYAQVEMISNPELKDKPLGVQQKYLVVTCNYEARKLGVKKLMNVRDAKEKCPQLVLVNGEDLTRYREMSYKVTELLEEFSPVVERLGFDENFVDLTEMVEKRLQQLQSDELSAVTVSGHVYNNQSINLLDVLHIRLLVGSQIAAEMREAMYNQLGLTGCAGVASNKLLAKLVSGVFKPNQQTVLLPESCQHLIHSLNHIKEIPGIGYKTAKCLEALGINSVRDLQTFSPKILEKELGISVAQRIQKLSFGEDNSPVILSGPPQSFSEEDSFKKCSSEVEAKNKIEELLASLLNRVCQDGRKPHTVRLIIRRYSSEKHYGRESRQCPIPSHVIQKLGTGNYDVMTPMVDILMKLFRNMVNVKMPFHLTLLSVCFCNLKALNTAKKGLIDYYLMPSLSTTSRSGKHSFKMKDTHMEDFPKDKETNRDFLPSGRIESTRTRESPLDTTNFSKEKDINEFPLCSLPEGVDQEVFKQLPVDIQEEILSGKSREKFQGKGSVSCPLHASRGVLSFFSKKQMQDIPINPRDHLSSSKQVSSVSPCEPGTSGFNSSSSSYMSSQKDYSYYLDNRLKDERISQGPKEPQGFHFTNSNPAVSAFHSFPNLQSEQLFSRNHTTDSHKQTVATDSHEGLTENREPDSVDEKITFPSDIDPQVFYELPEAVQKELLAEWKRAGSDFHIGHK
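Pol iota at 10 nM preincubated 15 min with compounds at room temperature; reaction started with fluorescent substrate, 50 nM final. Fluorescence read kinetically at 0 and 10 min; buffer-only wells as negative control.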
Tb PGK inh = blocks T. brucei phosphoglycerate kinase | Potency, µM (doses to about 57.5 µM), usual class: inhibitors | PGK/GAPDH coupled, Kinase-Glo luminescence, 60 min | actives 0.043% (n = 380,000) | P07378; also: nearly all actives have a fitted effect of over 60% in size
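Recombinant glycosomal PGK reaction used 1,3-bisphosphoglycerate generated in-well by GAPDH (100nM final) in 100mM TEA pH 7.6, 5mM MgCl2, 0.01% Tween-20. After 60 minutes at room temperature, ATP was read by Kinase-Glo Plus luminescence end-point.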
POLB inh = DNA polymerase beta (human) inhibition | P06746 | Pol beta primer extension/strand displacement, fluorescence kinetic | Potency, µM (top dose mostly 114 µM), hits mostly inhibitors | actives 1.3% (n = 340,000) | AID 485314
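Enzyme-only controls used 10 nM Pol beta; buffer lacking enzyme served as negative control. Compound preincubated 15 min, then 50 nM substrate added; 0 and 10 min reads at room temperature.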
Pol eta inh = inhibitors of human DNA polymerase eta; Potency, µM (titrated, usually from 114 µM), most hits filed as inhibitors; recombinant Pol eta, fluorescent DNA replication assay; Q9Y253; actives 1.2% (n = 390,000)
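Pol eta (10 nM) was preincubated with compounds for 15 min at room temperature, after which fluorescent replication substrate (50 nM final) was added to start the reaction. Fluorescence was read kinetically at 0 and 10 min.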
FEN1 inhibitor = human FEN1 inhibition. actives 0.35% (n = 390,000). Potency, µM (titrated, usually from 114 µM), most hits filed as inhibitors. AID 588795. P39748. Recombinant FEN1 flap cleavage, fluorescence, 15 min; also: nearly all actives have a fitted effect of over 65% in size
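Recombinant FEN1 (10 nM) was preincubated with pin-transferred compounds for 15 min at room temperature, then flap DNA substrate (50 nM final) was added. Plates were read at 0 and 15 min, and normalized concentration–response data were fitted to a four-parameter Hill equation.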
Each line names hits and unclear results; the compound was inactive in the other large screens; ! = a repeat was not active. Calls follow the shape of the dose curve; as a rule, active = well fitted curve in the direction sought with a large enough effect; inconclusive = small, poorly fitted or top-dose-only effect, or another doubt; inactive = no such curve, though single readings can be large; an effect the other way counts as inactive or inconclusive.

Cc1cc(OCC(=O)Nc2cc(-c3nc4ncccc4o3)ccc2C)ccc1Cl	Pol eta inh 79µM
O=[N+]([O-])CC(=Nc1ccc(Cl)cc1)N/N=C\c1oc(O)c2ccccc12	Pol eta inh 40µM
CC(=Nc1ccccc1N)c1c(C)cc(=O)n(O)c1O	none (no result: POLI inh, Tb PGK inh, POLB inh, Pol eta inh, FEN1 inhibitor)
O=C1OC(c2ccc(F)cc2)=C/C1=C\c1ccc(O)cc1	none
CC(C)c1cccc(-c2ccc3c(c2)S(=O)(=O)c2cccc(C(=O)NCc4ccco4)c2C3=O)c1	Pol kappa inh inconclusive, POLI inh inconclusive, Pol eta inh 40µM (no result: POLB inh)
CSc1nc(N(CCO)CCO)c2sc3nc(-c4ccco4)c4c(c3c2n1)CCC4	Pol kappa inh 10µM, POLI inh 1.8µM, Tb PGK inh inconclusive, POLB inh 1.8µM, Pol eta inh 1.1µM, FEN1 inhibitor inconclusive
CCN(CC)CCCNC(=O)c1cc2c(-c3ccc(Cl)cc3)nn(C)c2s1	POLI inh inconclusive, POLB inh inconclusive, FEN1 inhibitor 44.7µM
Cc1ccc(S(=O)(=O)c2nnn3c2nc(NC2CCN(Cc4ccccc4)CC2)c2ccccc23)cc1C	Pol kappa inh inconclusive, POLI inh 45µM
COC(=O)c1ccc(NC(=O)CC2C(=O)N(c3ccccc3)C(=O)N2Cc2cccs2)cc1 (configuration not stated)	none
Cc1ccc2cccc(S(=O)(=O)Nc3ccc4c(c3)OCO4)c2n1	POLI inh inconclusive, POLB inh 45µM, Pol eta inh inconclusive
Cc1ccc(N2C(=O)/C(=C/c3ccco3)SC2=S)cc1	Pol kappa inh inconclusive, POLI inh inconclusive, POLB inh inconclusive
Cc1cccc(-n2c(O)c(C=Nc3cc(O)ccc3C)c3ccccc3c2=O)n1	POLB inh inconclusive, Pol eta inh inconclusive
COc1ccc(N2CCN(c3nc4ccc(C)cc4n4nnnc34)CC2)cc1	none
Clc1ccc(-c2nnc3sc(Cc4cccs4)nn23)cc1	POLB inh inconclusive, Pol eta inh inconclusive
COC(=O)C1=C(C)N(Cc2ccccc2)C(=S)N[C@H]1CCc1ccccc1	none (no result: Pol kappa inh, POLI inh, Tb PGK inh, Pol eta inh, FEN1 inhibitor)
Cc1oc2cc3oc(=O)c(CCC(=O)NCCC(=O)O)c(C)c3cc2c1C	Pol eta inh 56µM (no result: Tb PGK inh)
Cc1ccc2nccc(/C=C/c3ccc(N(C)C)cc3)c2c1	none (no result: Tb PGK inh, POLB inh, Pol eta inh)
CN(C)CCNC(=O)C(=O)Nc1cc2c3c(c1)CCN3C(=O)CC2	Pol kappa inh inconclusive, POLI inh 39.8µM
CCC(CO)NC(=O)C(=O)Nc1c2c(nn1-c1ccc(F)cc1)CSC2 (configuration not stated)	POLI inh 89µM
Cn1c(C(c2cc3ccccc3n2C)c2cc3ccccc3n2C)cc2ccccc21	none (no result: Tb PGK inh, POLB inh, Pol eta inh)
Cc1coc2cc3oc(=O)c(CC(=O)N(C)CC(=O)O)c(C)c3cc12	none
Cc1ccc(SCC(=O)NC(=O)NCc2ccco2)cc1C	POLB inh 40µM (no result: Pol kappa inh, POLI inh, Tb PGK inh, Pol eta inh, FEN1 inhibitor)
CC(CCC(C)[n+]1cccc(C#N)c1)[n+]1cccc(C#N)c1 (configuration not stated)	POLI inh inconclusive (no result: Tb PGK inh, POLB inh, Pol eta inh)
COc1ccc(CNC(=O)c2ccc3c(c2)N(Cc2c(F)cccc2Cl)C(=O)CS3)cc1	none
COc1ccc(S(=O)(=O)CC(=O)c2cc3cccc(C)c3oc2=O)cc1	POLI inh inconclusive, POLB inh inconclusive, Pol eta inh 50µM
Nc1nc(SCC(=O)Nc2ncc(Cl)cc2Cl)n[nH]1	POLI inh 79µM, Pol eta inh inconclusive (no result: POLB inh)
CCOc1cc([N+](=O)[O-])cc(/C=C2/NC(=O)N(Cc3ccccc3F)C2=O)c1O	Pol kappa inh inconclusive, POLI inh inconclusive, POLB inh inconclusive, Pol eta inh 50.1µM
CCc1ccccc1NC(=O)CSc1nc(-c2cccc(Cl)c2)nc2c1Cc1c(CO)cnc(C)c1O2	none
O=C(/C(=C(\[O-])c1ccccc1)[n+]1ccc2ccccc2c1)c1ccc([N+](=O)[O-])cc1	none
COc1ccc(CC2=CC(=O)c3ccccc3C2=O)cc1	POLI inh 10µM, Pol eta inh inconclusive, FEN1 inhibitor inconclusive
OC(C[n+]1ccccc1Cl)c1ccccc1 (configuration not stated)	none (no result: Tb PGK inh, POLB inh, Pol eta inh)
N[C@@H](CO)C(=O)NNCc1ccc(O)c(O)c1O	none (no result: POLI inh, Tb PGK inh, POLB inh, Pol eta inh, FEN1 inhibitor)
COc1ccc(C2=C(C)C(N3CCC(C(=O)Nc4ccccc4F)CC3)=NS2(=O)=O)cc1	POLI inh inconclusive, POLB inh 22.4µM (no result: Tb PGK inh, Pol eta inh)
OCC[N+]1(CCc2ccccc2)CCOCC1	none (no result: Tb PGK inh, POLB inh, Pol eta inh)
Cc1nnsc1C(=O)Oc1ccccc1Cl	none
COc1cc(OC)cc(C(=O)NCC(=O)OCC(=O)N2c3ccccc3NC(=O)C2(C)C)c1	POLB inh inconclusive
O=C(CCc1nc2sc3c(c2c(=O)[nH]1)CCCC3)NCCc1ccc(F)cc1	POLI inh inconclusive, POLB inh 22µM, Pol eta inh inconclusive
Cc1ncc(CO)c2c1Oc1nc(-c3ccccc3)nc(SCC(=O)Nc3cccc(O)c3)c1C2	POLI inh inconclusive, Pol eta inh inconclusive
CCOC(=O)c1cnc(-n2[nH]c(C)c(Cc3ccccc3)c2=O)[nH]c1=O	POLI inh inconclusive, POLB inh 3.16µM, Pol eta inh inconclusive
O=c1c([N+](=O)[O-])c(O)c2cccc3c2n1CCC3	Pol kappa inh inconclusive, POLB inh 35µM, Pol eta inh 50µM, FEN1 inhibitor inconclusive
C=CCn1c(SCC(=O)NCCOC)nc2scc(-c3ccco3)c2c1=O	Pol kappa inh inconclusive, POLI inh inconclusive, POLB inh inconclusive, Pol eta inh 18µM
COc1ccc(-c2noc(-c3ccccc3OCC(=O)Nc3ccc(C(C)=O)cc3)n2)cc1	none
CCN(CC)c1ccc(/C=C2\C=Cc3ccccc32)cc1	none (no result: Tb PGK inh, POLB inh, Pol eta inh)
NC(=O)c1c(NC(=O)c2noc3c2CCCC3)sc2c1CCCC2	FEN1 inhibitor inconclusive
Cc1ccc(S(=O)(=O)NCC(=O)OCc2cc(=O)oc3c(C)c(C)ccc23)cc1C	none (no result: POLB inh)

Source: PubChem BioAssay (National Center for Advancing Translational Sciences (NCATS))
